The record followed here is the supplement of paper PMC7156485.

Unmarked numbers belong to inactive results.
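Further: TDF is a line of transformed human dermal fibroblasts of mesenchymal origin.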

This experiment relates to TDF. The experiment is described as follows: H1.0 immunofluorescence intensity relative to DMSO (% of DMSO); higher = stronger H1.0 induction, active = 120 or more. The conditions noted are these: concentration: 10 µM; 24 h. The method in brief: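 After 24 h at 37 °C with compounds at 10 µM, in triplicate, HCC1569 and TDF cells were fixed with 3.7% formaldehyde. Immunostaining used a rabbit anti-H1.0 antibody and an AlexaFluor 647 secondary, with DAPI, and six fields per well were imaged at ×10. H1.0 nuclear intensity or cell number is presented as percent of the plate control, from the median of replicates, with HCC1569 values smoothed for positional effects.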
For `CSC(=S)NCc1c[nH]c2ccccc12` [Brassinin], the H1.0 immunofluorescence intensity is 97.9.

On to `CS(=N)(=O)CCC(N)C(=O)O` [L-Methionine sulfoximine], for which the H1.0 immunofluorescence intensity is 92.5.

For `CC(C)CC(NP(=O)([O-])OC1OC(C)C(O)C(O)C1O)C(=O)NC(Cc1c[nH]c2ccccc12)C(=O)[O-].[Na+].[Na+]` (configuration not stated) [Phosphoramidon disodium], the H1.0 immunofluorescence intensity was 90.6.

Consider `O=[N+]([O-])c1cc(O)c(O)c([N+](=O)[O-])c1` [3,5-Dinitrocatechol], for which the H1.0 immunofluorescence intensity was 99.9.

As for `CC(C)NCC(O)c1ccc(N)c(C#N)c1` (configuration not stated) [Cimaterol], the H1.0 immunofluorescence intensity is 87.7.

For `NC(Cn1oc(=O)[nH]c1=O)C(=O)O` (configuration not stated) [Quisqualic acid], the H1.0 immunofluorescence intensity is 102.

Turning to `NC(CCP(=O)(O)O)C(=O)O` (racemic), the H1.0 immunofluorescence intensity was 96.9.

Take `CCCCCCCCCCCCCCCCOCC(O)COP(=O)([O-])OCC[N+](C)(C)C` (configuration not stated): the H1.0 immunofluorescence intensity was 97.4.

On to `CCC1CN2CCc3cc(OC)c(OC)cc3C2CC1CC1NCCc2cc(OC)c(OC)cc21.Cl.Cl` (configuration not stated), for which the H1.0 immunofluorescence intensity is 120.

As to `COC(=O)c1cc2c(cn1)[nH]c1ccccc12` [Methyl beta-carboline-3-carboxylate], the H1.0 immunofluorescence intensity was 90.1.

On to `CC1OC(OC2CC(O)C3(CO)C4C(O)CC5(C)C(C6=CC(=O)OC6)CCC5(O)C4CCC3(O)C2)C(O)C(O)C1O` (configuration not stated) [Ouabain], for which the H1.0 immunofluorescence intensity was 125 (active).

As to `CCCCCC=CCC=CCC=CCCCCCCC(=O)NCCO` [Anandamide (20:3,n-6)], the H1.0 immunofluorescence intensity is 102.

Turning to `COc1cc(=O)oc(C=CC=CC=CC(C)=CC2(C)OC(C)C(C)(O)C2O)c1C` (configuration not stated) [Citreoviridin], the H1.0 immunofluorescence intensity is 123 (active).

Take `COc1ccc2c(c[n+](C)c3c4cc5c(cc4ccc23)OCO5)c1OC.[Cl-]` [Chelerythrine Chloride]: the H1.0 immunofluorescence intensity is 94.

In the case of `CC1(O)CC23CC(O)C4(O)C(CC(O)C4(C)C)C(C)(O)C2CCC1C3O` (configuration not stated) [Grayanotoxin III], the H1.0 immunofluorescence intensity is 91.9.

With `CC(C(O)CCC(C)(C)O)C1CCC2(O)C3=CC(=O)C4CC(O)C(O)CC4(C)C3CCC12C` (configuration not stated) [Ecdysone], the H1.0 immunofluorescence intensity was 90.8.

In the case of `CC12NC(Cc3ccccc31)c1ccccc12.O=C(O)C=CC(=O)O` (single isomer, unassigned; (+)) [(+)-MK-801 hydrogen maleate], the H1.0 immunofluorescence intensity is 98.6.

On to `Cl.Oc1ccc2c3c1OC1C(O)CCC4(O)C(C2)N(CC2CCC2)CCC314` (configuration not stated) [Nalbuphine hydrochloride], for which the H1.0 immunofluorescence intensity was 92.6.

As for `CC(=O)OC1C2C(OC(=O)Cc3ccccc3)C(C)CC2(OC(C)=O)C(=O)C(C)=CC2C(CCC13CO3)C2(C)C` (configuration not stated) [Euphorbiasteroid], the H1.0 immunofluorescence intensity was 105.

Consider `Cl.NCCc1ccc(O)cc1` [4-Hydroxyphenethylamine hydrochloride], for which the H1.0 immunofluorescence intensity is 96.7.

With `CC(N)c1cccc(Cl)c1Cl.Cl` (racemic), the H1.0 immunofluorescence intensity is 102.

Consider `COc1cc2c(c(OC)c1OC)-c1ccc(OC)c(=O)cc1C(NC(C)=O)CC2` (configuration not stated) [Colchicine], for which the H1.0 immunofluorescence intensity is 168 (active).

`C=C1C(C)C2C(Cc3ccccc3)NC(=O)C23C(OC(C)=O)C=CC(C)(O)C(=O)C(C)CC=CC3C1O` (configuration not stated) [Cytochalasin D]: the H1.0 immunofluorescence intensity is 212 (active).

For the compound `CC1=CC(=O)c2c(O)cccc2C1=O` [Plumbagin], the H1.0 immunofluorescence intensity is 109.

As to `CC=C(C)C(=O)OC1CCC2(C)C3CCC4C5(O)CC(O)C6(O)C(CN7CC(C)CCC7C6(C)O)C5(O)CC42OC13O` (configuration not stated) [Cevadine], the H1.0 immunofluorescence intensity was 96.4.

Consider `COc1cccc(C2(O)CCCCC2CN(C)C)c1` (configuration not stated) [Tramadol], for which the H1.0 immunofluorescence intensity is 99.3.

For `CCCN1CCOC2c3cc(O)ccc3OCC21.Cl` (stereo not drawn) [S(+)-PD 128,907 hydrochloride], the H1.0 immunofluorescence intensity was 93.3.

On to `CC1=C(C)C(=O)C(CCC(C)(O)CCCC(C)CCCC(C)CCCC(C)C)=C(C)C1=O` (racemic), for which the H1.0 immunofluorescence intensity was 98.7.

Regarding `CN1CC(CO)C=C2c3cccc4[nH]cc(c34)CC21` (configuration not stated) [Lysergol], the H1.0 immunofluorescence intensity is 102.

For `O=C1NC(=O)c2c1c1c3ccccc3[nH]c1c1[nH]c3ccccc3c21`, the H1.0 immunofluorescence intensity is 79.9.

With `CCN1CC2(C)CCC(O)C34C5CC6C(OC)CC(O)(C(CC23)C14)C5C6O` (configuration not stated) [Karakoline], the H1.0 immunofluorescence intensity is 96.4.

For `Cc1cc(C(=O)CN2CCCC2)c(C)n1-c1ccc(F)cc1`, the H1.0 immunofluorescence intensity is 99.9.
